In the library only some 8% were active in any assay of this set; here they are far more common.
SW480 rereplic: A quantitative high throughput screen for small molecules that induce DNA re-replication in SW480 colon adenocarcinoma cells; SW480 DNA re-replication, Hoechst DNA content imaging, 48 h; Potency, µM (series often up to 46.1 µM), actives largely listed as activators; hit rate 1.8% among 340,000; AID 624297, 2012; also: nearly all actives have a fitted effect of over 55% in size
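Per well, 250 cells were exposed to pinned compound for 48 hr. Nuclear DNA was visualised with Hoechst (40 min, 37 C) and total object intensity recorded by fluorescence scanning.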
KB-V1 MDR tox: qHTS assay for MDR1-selective chemotherapeutics: Primary screen using the drug-selected MDR subline cells KB-V1. KB-V1 MDR cells viability, CellTiter-Glo, 72 h. Potency, µM (highest dose often 46.1 µM), most hits filed as cytotoxic. AID 1347076, 2019. hit rate 3.4% among 400,000; also: nearly all actives have a fitted effect of over 60% in size
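Luminescent ATP read-out (CellTiter-Glo, 10 min) measures survival of drug-selected KB-V1 MDR cells after 72 h, 37 degrees C compound exposure. Medium: phenol-red-free DMEM, 10% FBS. Values from fitted concentration-response curves.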
MCF10A rereplic: A quantitative high throughput screen for small molecules that induce DNA re-replication in MCF 10a normal breast cells | Potency, µM (titrated, usually from 46.1 µM), usual class: activators | hit rate 2.9% among 350,000 | MCF 10A DNA re-replication, Hoechst nuclear intensity, 48 h; also: nearly all actives have a fitted effect of over 50% in size
HT1080 IDH1KD tx: qHTS for induction of synthetic lethality in tumor cells producing 2HG: qHTS for the HT-1080-IDH1KD cell line; HT-1080 IDH1 knockdown viability, ATP luminescence, 48 h; Potency, µM (highest dose often 46.1 µM), hits mostly cytotoxic; hit rate 2% among 360,000; AID 686971, 2013
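% activity derives from luminescence (CellTiter-Glo), normalised to DMSO and no-cell wells. HT-1080-IDH1KD cells, 750/well, had 48 h compound exposure at 37 °C.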
HT1080NT lethal: qHTS for induction of synthetic lethality in tumor cells producing 2HG: qHTS for the HT-1080-NT fibrosarcoma cell line; hit rate 1.6% among 360,000; Potency, µM (series often up to 46.1 µM), most hits filed as cytotoxic; HT-1080-NT fibrosarcoma viability, CellTiter-Glo ATP luminescence, 48 h; AID 686970, 2013;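 also: NT is the 2HG producing partner of a matched IDH1 knockdown line; nearly all actives have a fitted effect of over 55% in size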
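HT-1080-NT; 750 cells/well; 5% FBS RPMI; 48 h compound, 37 degrees C; CellTiter-Glo luminescence; curve fitting and curve-class assignment.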
KB-3-1 tox: qHTS assay for MDR1-selective chemotherapeutics: Primary screen using the parental adenocarcinoma cell KB-3-1; KB-3-1 viability, CellTiter-Glo ATP luminescence, 72 h; Potency, µM (series often up to 46.1 µM), actives largely listed as cytotoxic; hit rate 1.4% among 400,000; AID 1347075, 2019; also: nearly all actives have a fitted effect of over 60% in size
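KB-3-1 parental drug-naive adenocarcinoma cells in DMEM/10% FBS, incubated 72 h at 37 C with pin-transferred compounds across a concentration series. Viability by CellTiter-Glo luminescence; concentration-response curves fitted after normalization.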
Of the large screens only hits and unclear results are named; the others gave an inactive call. Calls follow the shape of the dose curve; as a rule, active = well fitted curve in the direction sought with a large enough effect; inconclusive = small, poorly fitted or top-dose-only effect, or another doubt; inactive = no such curve, though single readings can be large; an effect the other way counts as inactive or inconclusive.

Oc1ccccc1C=NNC(=S)NC1CC2C=CC1C2 (centres undefined)	KB-V1 MDR tox inconclusive, HT1080 IDH1KD tx inconclusive, KB-3-1 tox inconclusive (no result: SW480 rereplic, MCF10A rereplic)
Cc1ccc(C)c(CN2CCC(CNC(=O)Nc3ccc(Cl)cc3)CC2)c1	KB-V1 MDR tox inconclusive, KB-3-1 tox inconclusive
CC(=O)C1C(C)CC2C3CCC4CC(=O)CCC4(C)C3CCC21C (centres undefined)	MCF10A rereplic inconclusive
COc1cc(OC)cc(-c2nnc(NC(=O)CCS(=O)(=O)c3ccccc3)o2)c1	SW480 rereplic inconclusive, MCF10A rereplic inconclusive
O=C(c1ccc2[nH]c(=O)c(=O)[nH]c2c1)N1CCc2ccccc21	none
Cc1ccc(CONC(=O)c2cccc([N+](=O)[O-])c2)cc1	none
O=C(CNC(=O)c1ccccc1O)N/N=C/c1cc(Br)ccc1OC(=O)/C=C/c1ccco1	SW480 rereplic inconclusive, KB-V1 MDR tox inconclusive, HT1080 IDH1KD tx inconclusive, HT1080NT lethal inconclusive, KB-3-1 tox inconclusive
COCCCNC(=O)/C(C#N)=C/c1c(N2CCN(C)CC2)nc2ccccn2c1=O	SW480 rereplic inconclusive, MCF10A rereplic 21µM
Cc1ccc(Cn2c(=O)c3c(nc4n3CCN4Cc3ccco3)n(C)c2=O)cc1	KB-V1 MDR tox inconclusive
O=C(CSc1nnc(-c2ccc3c(c2)OCO3)n1-c1ccccc1)c1ccccc1	KB-V1 MDR tox 8.2µM
CCOC(=O)c1c(-c2ccccc2)csc1NC(=O)CSc1ccccc1	KB-V1 MDR tox 18µM
CN(C)CCOc1ccc2c(c1)C(=O)C(=Cc1ncc([N+](=O)[O-])n1C)C2	KB-V1 MDR tox 3.7µM, HT1080 IDH1KD tx 6.5µM, HT1080NT lethal 23µM, KB-3-1 tox inconclusive (no result: SW480 rereplic, MCF10A rereplic)
NC(=O)C1CCN(c2nccc(-c3ccc4c(c3)OCCO4)n2)CC1	KB-V1 MDR tox inconclusive, KB-3-1 tox 9.2µM (no result: SW480 rereplic, MCF10A rereplic, HT1080 IDH1KD tx, HT1080NT lethal)
COc1ccc(S(=O)(=O)N2CCC(C(=O)NCCCN3CCOCC3)CC2)cc1	none
O=C(N/N=C/c1cn(-c2ccccc2)nc1-c1cccnc1)c1ccccc1	SW480 rereplic inconclusive, MCF10A rereplic 12µM, HT1080 IDH1KD tx inconclusive
CN1CCN(c2ccc(CNC(=O)c3cc4ccccc4o3)cc2)CC1	MCF10A rereplic 23.1µM
Cc1ccc(N/C(SCc2ccccc2C)=C(/C#N)C(=O)NCc2ccco2)cc1C	KB-V1 MDR tox 12µM, MCF10A rereplic inconclusive, KB-3-1 tox inconclusive
Cc1cccn2c(=O)c3cc(C(=O)NCc4ccc(F)cc4)c(=N)n(CCCN4CCOCC4)c3nc12	SW480 rereplic 8.2µM, MCF10A rereplic inconclusive
Cn1c(Cc2cccs2)nnc1SCC(=O)N1CCCc2ccccc21	none
COc1cccc(-c2cc(C(=O)NCC3CCCO3)c3ccccc3n2)c1 (centres undefined)	KB-V1 MDR tox 12µM
Cc1ccc(C(=O)NCc2ccc(N3CCN(C)CC3)cc2)cc1C	KB-V1 MDR tox inconclusive, MCF10A rereplic 1.64µM
CN1CCC(N(C)C(=O)/C=C/c2cn(-c3ccccc3)nc2-c2cccs2)CC1	KB-V1 MDR tox 21µM, MCF10A rereplic inconclusive, HT1080 IDH1KD tx 18µM, HT1080NT lethal 26µM
Cc1cccc(N2CCN(CCCNC(=O)C3CCCN(c4ncnc5c4nc4n5CCCCC4)C3)CC2C)c1 (centres undefined)	SW480 rereplic inconclusive, KB-V1 MDR tox inconclusive, MCF10A rereplic inconclusive, HT1080 IDH1KD tx 16µM, HT1080NT lethal 21µM, KB-3-1 tox inconclusive
Cc1ccc(NS(=O)(=O)c2ccccc2[N+](=O)[O-])cc1C	KB-V1 MDR tox inconclusive, KB-3-1 tox inconclusive
O=C1CC(c2ccccc2F)c2cc3c(cc2N1)CCC3 (centres undefined)	KB-V1 MDR tox 13µM, HT1080 IDH1KD tx 0.891µM, HT1080NT lethal 1.58µM, KB-3-1 tox 8.2µM
C=CCn1c(SCC(=O)N(CC)C2CCS(=O)(=O)C2)nc2scc(-c3ccccc3)c2c1=O (centres undefined)	KB-V1 MDR tox 10µM, MCF10A rereplic inconclusive
CCc1ccc(NC(=O)COC(=O)C2(c3ccc(Cl)cc3)CCCC2)cc1	SW480 rereplic inconclusive, KB-V1 MDR tox 18.4µM, KB-3-1 tox inconclusive
O=S(=O)(O)CCS	none
O=C1c2cc(F)ccc2-n2c1nc1ccccc1c2=O	SW480 rereplic inconclusive, KB-V1 MDR tox 5.17µM, MCF10A rereplic inconclusive, HT1080 IDH1KD tx inconclusive, HT1080NT lethal inconclusive, KB-3-1 tox 6.51µM
Nc1[nH]c(C(=O)c2ccccc2)c(-c2cccnc2)c1C(=O)NC1CCCCC1	none (no result: SW480 rereplic, MCF10A rereplic)
CCOC(=O)c1c(-c2ccc(OC)cc2)csc1NC(=O)CSc1nnc(C)c(=O)[nH]1	MCF10A rereplic inconclusive
S=C(Nc1ccccc1)N1CCn2cccc2C1c1cccnc1 (centres undefined)	KB-V1 MDR tox 16µM
COC(=O)c1c(NC(=O)CC2SC(N)=NC2=O)sc2c1CCC(C(C)(C)C)C2 (centres undefined)	MCF10A rereplic 23.1µM, HT1080 IDH1KD tx inconclusive, HT1080NT lethal inconclusive
COc1ccc(CN2C(=O)c3ccccc3C(/C=N\OCc3ccc(F)cc3)C2=O)cc1 (centres undefined)	KB-V1 MDR tox 16.4µM, HT1080 IDH1KD tx inconclusive, KB-3-1 tox inconclusive
CN(CC(=O)Nc1ccc(S(=O)(=O)N2CCCC2)cc1)CC(=O)Nc1cccc(F)c1	none
CN(Cc1ccccc1)C(=O)CSc1n[nH]c(N)n1	none
O=C(Nc1ccc2c(c1)OCO2)N1CCN(c2cccc(C(F)(F)F)c2)CC1	none
CCCCn1c(=N)c(C(=O)NC2CCCCC2)cc2c(=O)n3cccc(C)c3nc21	none (no result: SW480 rereplic, MCF10A rereplic, HT1080 IDH1KD tx, HT1080NT lethal)
CCC(C)(C)C(=O)Nc1ncc(S(=O)(=O)c2ccc([N+](=O)[O-])cc2)s1	SW480 rereplic inconclusive, MCF10A rereplic inconclusive
COc1cccc(CNC(=O)c2cc(C3CC3)nc3c2cnn3C(C)C)c1	none
CCc1nnc(N/N=C/c2ccc(O)c(OC)c2)n1N	SW480 rereplic inconclusive, MCF10A rereplic inconclusive
COc1ccc(CCNS(=O)(=O)c2cccc([N+](=O)[O-])c2)cc1OC	MCF10A rereplic inconclusive
CCc1ccccc1OCC(=O)N(CC)CC(=O)NCc1ccc(F)cc1	MCF10A rereplic inconclusive
N/C(=N\S(=O)(=O)c1cccs1)c1ccccc1Cl	none
Cc1nc(SCc2nc3ccc(C(F)(F)F)cc3[nH]2)c2oc3ccccc3c2n1	MCF10A rereplic inconclusive, KB-3-1 tox 16.4µM (no result: HT1080 IDH1KD tx, HT1080NT lethal)
COCCn1c(C)cc(C(=O)COC(=O)c2ccc(S(=O)(=O)N(C)C)cc2)c1C	KB-V1 MDR tox inconclusive
COc1cc(C2C(C#N)=C(N)N(Nc3ccccc3)C3=C2C(=O)CC(C)(C)C3)ccc1OCc1cccc(F)c1 (centres undefined)	SW480 rereplic inconclusive, MCF10A rereplic inconclusive, HT1080 IDH1KD tx inconclusive, HT1080NT lethal inconclusive
Cc1cc(Oc2ccc3ccccc3c2)nc(SCC(=O)c2ccccc2)n1	SW480 rereplic inconclusive, KB-V1 MDR tox 16µM, MCF10A rereplic inconclusive, KB-3-1 tox 18µM

Source: PubChem BioAssay
